# Activity calls are given as the source filed them. No rule for the calls is given here.
# Target: Botulinum neurotoxin type A (Clostridium botulinum) (UniProt P0DPI0)
# Experiment: BoNT/A light chain protease inhibitors, biochemical, multiplex microsphere flow cytometry, validation set (AID 588460)
# Details: at 10 µM, hits give high values
# Sequence of Botulinum neurotoxin type A (Clostridium botulinum) (P0DPI0 whole entry, looked up): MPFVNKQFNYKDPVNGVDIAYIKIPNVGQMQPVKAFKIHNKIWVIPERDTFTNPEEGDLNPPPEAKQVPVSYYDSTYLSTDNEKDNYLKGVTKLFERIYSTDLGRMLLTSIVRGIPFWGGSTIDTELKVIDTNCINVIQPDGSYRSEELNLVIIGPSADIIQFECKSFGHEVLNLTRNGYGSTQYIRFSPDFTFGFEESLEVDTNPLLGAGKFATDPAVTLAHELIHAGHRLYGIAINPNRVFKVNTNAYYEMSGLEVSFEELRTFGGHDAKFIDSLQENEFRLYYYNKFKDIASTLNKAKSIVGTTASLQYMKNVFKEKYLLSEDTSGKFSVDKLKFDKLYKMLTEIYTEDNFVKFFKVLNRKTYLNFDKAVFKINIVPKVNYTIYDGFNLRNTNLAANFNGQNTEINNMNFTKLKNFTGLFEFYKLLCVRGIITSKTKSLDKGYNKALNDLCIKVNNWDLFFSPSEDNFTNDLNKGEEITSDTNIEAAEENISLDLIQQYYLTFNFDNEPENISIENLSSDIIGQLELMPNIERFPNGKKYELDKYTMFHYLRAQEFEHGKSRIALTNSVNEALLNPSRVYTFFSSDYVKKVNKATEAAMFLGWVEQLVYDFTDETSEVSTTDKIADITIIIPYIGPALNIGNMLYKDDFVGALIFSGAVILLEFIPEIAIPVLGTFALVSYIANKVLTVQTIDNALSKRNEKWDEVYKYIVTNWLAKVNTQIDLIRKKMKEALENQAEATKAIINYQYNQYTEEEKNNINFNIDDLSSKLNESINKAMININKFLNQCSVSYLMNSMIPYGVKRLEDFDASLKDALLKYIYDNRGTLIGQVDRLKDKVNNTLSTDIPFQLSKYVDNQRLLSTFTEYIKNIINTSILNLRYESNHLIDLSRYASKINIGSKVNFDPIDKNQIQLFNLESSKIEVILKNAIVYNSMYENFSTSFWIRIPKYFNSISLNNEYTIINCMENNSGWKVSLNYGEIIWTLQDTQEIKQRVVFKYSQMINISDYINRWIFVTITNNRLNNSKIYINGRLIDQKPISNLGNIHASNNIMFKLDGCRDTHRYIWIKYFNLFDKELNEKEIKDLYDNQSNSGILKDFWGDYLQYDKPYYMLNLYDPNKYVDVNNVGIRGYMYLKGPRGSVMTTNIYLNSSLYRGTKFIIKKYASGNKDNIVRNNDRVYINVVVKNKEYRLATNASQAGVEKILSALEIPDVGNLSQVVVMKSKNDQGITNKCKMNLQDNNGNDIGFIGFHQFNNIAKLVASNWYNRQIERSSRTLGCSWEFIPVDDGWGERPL
row,SMILES,inhibition
1,CCCC(=O)OCC[N+](C)(C)C,-2.9% (inactive)
2,C[C@]12CCC(=O)C=C1CC[C@@H]1[C@@H]2C(=O)C[C@]2(C)C(=O)CC[C@@H]12,1% (inactive)
3,NC(N)=NC(=O)c1nc(Cl)c(N)nc1N,-0.3% (inactive)
4,Cc1nc2ccccc2c(=O)n1-c1ccc(C(=O)O)cc1,-0.2% (inactive)
5,Cn1c(=O)c2[nH]cnc2n(C)c1=O,-2% (inactive)
6,Cc1c2ccncc2c(C)c2c1[nH]c1ccccc12,2.8% (inactive)
7,CC/C(=C\C=C\[C@@H]1C=C[C@@H]2CCC[C@H]2[C@@H]1C(=O)c1ccc[nH]1)[C@@H]1O[C@@H]([C@@H](C)C(=O)O)CC[C@@H]1C,0.5% (inactive)
8,C[C@]12CCC(=O)C(O)=C1CC[C@@H]1[C@@H]2CC[C@]2(C)C(=O)CC[C@@H]12,-1.4% (inactive)
9,CN1[C@@H]2CC[C@H]1CC(OC(=O)C1C=Nc3ccccc31)C2 (stereo partly drawn),-0.6% (inactive)
10,O=C1CSC2N1CCNC21CCCCC1 (stereo not drawn),1% (inactive)
11,C[C@H]1CCCC(=O)CCCCCc2cc(O)cc(O)c2C(=O)O1,-1.7% (inactive)
12,CC(=O)Nc1cc([As](=O)(O)O)ccc1O,-1.3% (inactive)
13,NCC(O)c1ccc(O)cc1 (stereo not drawn),1% (inactive)

# Reference: PubChem BioAssay
